Screens deposited in PubChem BioAssay by several laboratories.
Only some compounds are listed: those with a hit (about 27% of all), similar ones and a draw of the others.
sEH inh: blocks human soluble epoxide hydrolase activity | recombinant human sEH enzymatic activity assay | inhibition, % at 2 µM | 91,000 tested, 0.34% active | AID 707; in the data active = inhibition above about 80%
CYP2C9 inh: human CYP2C9 inhibition; inhibition, % at 5 µM; P11712; CYP2C9 Supersomes, luciferin-H conversion, luminescence; AID 777; 96,000 tested, 20% active;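 active = blocking of liver enzyme CYP2C9 beyond about 50% at 5 µM, limit read from the data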
Target sequence (P11712 whole entry, looked up): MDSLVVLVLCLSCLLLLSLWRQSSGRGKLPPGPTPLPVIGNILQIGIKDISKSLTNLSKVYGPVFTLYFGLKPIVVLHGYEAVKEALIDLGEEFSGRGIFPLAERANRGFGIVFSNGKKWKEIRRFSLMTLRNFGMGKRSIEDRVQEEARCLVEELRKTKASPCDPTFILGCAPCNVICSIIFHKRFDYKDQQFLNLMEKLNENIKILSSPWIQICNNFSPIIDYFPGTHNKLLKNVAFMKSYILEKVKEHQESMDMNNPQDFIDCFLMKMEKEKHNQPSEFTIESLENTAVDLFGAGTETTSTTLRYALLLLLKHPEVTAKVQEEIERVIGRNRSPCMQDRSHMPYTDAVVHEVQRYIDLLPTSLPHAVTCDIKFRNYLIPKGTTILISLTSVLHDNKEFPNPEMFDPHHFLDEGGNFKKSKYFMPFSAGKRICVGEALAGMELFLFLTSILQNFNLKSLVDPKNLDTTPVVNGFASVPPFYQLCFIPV
CYP2C19 inhib: inhibitors of human CYP2C19; CYP2C19 Supersomes, luciferin-H EGE luminescence, 30 min; AID 778; inhibition, % at 5 µM; 96,000 tested, 21% active; P33261;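 active = CYP2C19 inhibition above a set limit at 5 µM in the primary screen, cut at about 50% in these data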
CYP2C19 act: cytochrome P450 2C19 (human) activation. P33261. recombinant CYP2C19, luciferin-H EGE luminescence; hits give high values; 0 = fully inhibited enzyme, 1 = untreated enzyme. activation factor at 5 µM. 96,000 tested, under 10 active;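 active = activation factor of at least 2 at 5 µM in the primary screen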
sEH activator: increases human soluble epoxide hydrolase activity; P34913; purified human sEH enzymatic activity, activator screen; activation, % at 2 µM; 91,000 tested, 0.04% active; AID 717; in the data active = activation above about 37%
CYP2C9 activ: increases human cytochrome P450 2C9 activity; P11712; recombinant CYP2C9, luciferin-H conversion, luminescence; hits give high values; factor 1 = untreated enzyme, 0 = blocked; activation factor at 5 µM; 96,000 tested, 1.4% active; AID 1024;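 active = activation factor of 2 or more for CYP2C9 at a 5 µM dose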
Large screens that a line does not name were inactive.

Cn1ccnc1SCC(=O)c1cc2ccccc2o1	CYP2C19 inhib 59.4
CS(=O)(=O)N(Cc1ccc(Cl)cc1)c1ccc(C(=O)NCCC2=CCCCC2)cc1	none
C=CCN(C(=O)CNC(=O)c1ccco1)C(C(=O)NC1CCCCC1)c1ccc(OC)cc1OC (stereo unspecified)	none
Oc1ccc(/C=N/n2c3ccccc3c3ccccc32)cc1	CYP2C9 inh 73
O=C1S/C(=C/c2ccc(N3CCOCC3)o2)C(=O)N1Cc1ccc(F)cc1	none
CN(C)c1ccc(C(=S)NCc2ccco2)cc1	CYP2C19 inhib 88.3
O=C(COC(=O)c1ccccc1NC(=O)c1ccccc1)c1ccc([N+](=O)[O-])cc1	CYP2C9 inh 70, CYP2C19 inhib 63
CCCOc1ccc(C(=O)CCC(=O)OCC(=O)Nc2cc(C)on2)cc1	none
Cc1cccc(NC(=O)Cn2c(C)c(C#N)c3ccccc32)c1C	CYP2C9 inh 86.7, CYP2C19 inhib 87.3
Cc1c(C#N)c(N=CN(C)C)c(C(=O)c2ccccc2)n1-c1ccc(Br)cc1	CYP2C9 inh 60.9, CYP2C19 inhib 73.1
Cc1cc(C)c(NC(=O)C(C)c2cccc(C(=O)c3ccccc3)c2)c(C)c1 (stereo unspecified)	CYP2C9 inh 73.0, CYP2C19 inhib 72.4
O=c1nc2n(c3cc(Cl)c(S(=O)(=O)N4CCOCC4)cc13)CCCCC2	none
COc1ccc(Nc2nc(C(=O)NCCCN3CCOCC3)cs2)cc1	none
CCC(C(=O)NC1CCCC1)N(Cc1cccs1)C(=O)Cn1nnc(-c2ccc(OC)c(OC)c2)n1 (stereo unspecified)	none (no result: CYP2C9 inh, CYP2C19 inhib, CYP2C19 act, CYP2C9 activ)
CCOC(=O)N1CCC(N2C(=O)c3ccccc3C2Nc2cc(C(=O)OC)cc(C(=O)OC)c2)CC1 (stereo unspecified)	CYP2C9 inh 66, CYP2C19 inhib 73
O=C1C(=O)N(Cc2cccnc2)C(c2ccccn2)/C1=C(/O)c1ccccc1 (stereo unspecified)	CYP2C9 inh 76.3
COc1cccc(N2CCN(C(=O)c3[nH]c(C)c(C(C)=O)c3C)CC2)c1	none (no result: sEH inh, sEH activator)
c1cnc(Oc2ccc3oc4ccccc4c3c2)nc1	CYP2C19 inhib 63
O=C(CS(=O)CC(=O)N(CC(=O)NC1CCCC1)C1CCCCC1)Nc1ccc(F)cc1 (stereo unspecified)	CYP2C9 inh 57
Cc1c(C#N)c2ccccc2n1CC(=O)O	none (no result: CYP2C9 inh, CYP2C19 inhib, CYP2C19 act, CYP2C9 activ)
Cc1oc2c(c1C(=O)c1ccc(Cl)cc1)C(=O)C(=O)c1ccccc1-2	none
O=S(=O)(N1CCCCC1)N1CCCN(S(=O)(=O)N2CCCCC2)CC1	CYP2C9 inh 50
CC1CCN(S(=O)(=O)c2ccc(S(=O)(=O)NCC3COCCO3)cc2)CC1 (stereo unspecified)	CYP2C19 inhib 60 (no result: sEH inh, sEH activator)
O=C(NC1CCCCC1)C(c1cccs1)N(Cc1cccs1)C(=O)c1cccs1 (stereo unspecified)	none (no result: CYP2C9 inh, CYP2C19 inhib, CYP2C19 act, CYP2C9 activ)
COc1ccc(CCNC2CC(=O)N(CCc3ccccc3)C2=O)cc1 (stereo unspecified)	CYP2C19 inhib 70
COc1ccc(NC(=O)CN(C2CCCCC2)S(C)(=O)=O)cc1Cl	none
Cc1c(NC(=O)c2cc3ccccc3oc2=O)c(=O)n(-c2ccccc2)n1C	none
Cc1ccc(-c2noc(CCC(=O)N3CCCc4ccccc43)n2)cc1	CYP2C9 inh 95, CYP2C19 inhib 85
COc1ccc(-n2cnc3cc(NS(=O)(=O)c4ccccc4)ccc32)cc1	none (no result: CYP2C9 inh, CYP2C19 inhib, CYP2C19 act, CYP2C9 activ)
CC1=C(C(=O)OCC2CCCO2)C(c2ccc(C)o2)C2=C(CC(c3ccc(F)cc3)CC2=O)N1 (stereo unspecified)	none
CCC(C)[C@H](NC(=O)NCc1cccc(OC)c1)C(=O)O (stereo partly specified)	none
CC(C(=O)NC1CCCc2ccccc21)N1CCN(Cc2ccc3c(c2)OCO3)CC1 (stereo unspecified)	none
COc1ccccc1NC(=S)NCc1ccco1	CYP2C19 inhib 63.7
CSc1n[nH]c(-c2sccc2OCc2ccc(C)cc2)n1	CYP2C9 inh 58, CYP2C19 inhib 83
O=c1c2c3c(sc2n2cnnc2n1C1CCCCC1)CCC3	none (no result: sEH inh, sEH activator)
CS(=O)(=O)N(CC(=O)NCc1ccco1)c1ccccc1Cl	none
CCC(C)COC(=O)C(C#N)c1nc2ccccc2nc1N1CCCCC1 (stereo unspecified)	CYP2C9 inh 66
CS(=O)(=O)N1CCCC(c2nc(-c3ccc(S(=O)(=O)NCc4ccccc4)cc3)no2)C1 (stereo unspecified)	none (no result: sEH inh, sEH activator)
CCn1c(SCc2nc(-c3ccccc3)no2)nnc1-c1ccco1	none (no result: CYP2C9 inh, CYP2C19 inhib, CYP2C19 act, CYP2C9 activ)
O=C(CSc1nnc(-c2ccncc2)n1-c1ccc(Cl)cc1)N1CCOCC1	CYP2C9 inh 77, CYP2C19 inhib 98
Fc1ccc(CN2CCN3CCCC3C2C2CCCCC2)cc1F (stereo unspecified)	none
O=C(Nc1c(C(=O)N2CCOCC2)cnn1-c1ccccc1Cl)c1ccco1	none
CCOc1ccc(/C(O)=C2/C(=O)C(=O)N(CCCn3ccnc3)C2c2cccs2)cc1Cl (stereo unspecified)	CYP2C9 inh 70.2
O=C(OCC#CCSc1nc2ccccc2s1)c1ccco1	CYP2C9 inh 72, CYP2C19 inhib 83
O=C(NC(NC(=S)Nc1ccc(Cl)cc1Cl)C(Cl)(Cl)Cl)c1cccc([N+](=O)[O-])c1 (stereo unspecified)	CYP2C9 inh 88
O=C(COC(=O)Cc1ccc(S(=O)(=O)N2CCOCC2)s1)NCCc1ccccc1	CYP2C9 inh 60.2
COc1ccc(CCNC2CCN(C)CC2)cc1OC	CYP2C9 inh 74.1
COc1cc2c(cc1NC(=O)CN1CCN(S(=O)(=O)c3ccc(C)cc3)CC1)oc1ccccc12	none
Cn1c(C(=O)N2CCCc3ccccc32)cc2c(=O)n3ccccc3nc21	CYP2C9 inh 65
Cc1[nH]nc2nc3c(c(OC(=O)c4ccccc4)c12)c(=O)n(C)c(=O)n3C	none
CCOC(=O)c1cccc(NS(=O)(=O)c2cnc[nH]2)c1	CYP2C9 inh 74 (no result: sEH inh, sEH activator)
S=C(NCc1cccs1)Nc1cccc(Cl)c1	CYP2C19 inhib 62
O=C1CSC(=Nc2cc(Cl)ccc2Cl)N1	CYP2C9 inh 72
CSc1nnc(CSCc2ccc(Cl)cc2Cl)n1-c1ccccc1	CYP2C9 inh 70, CYP2C19 inhib 59
